Screening data deposited in PubChem BioAssay by The Scripps Research Institute Molecular Screening Center.
Hits are enriched below; roughly 2.9% of the tested compounds scored in any of these assays.
ADAM17 inh: inhibitors of human ADAM17. recombinant ADAM17, EDANS/DABCYL FRET peptide cleavage. inhibition, % at 6.95 µM. actives 0.83% (n = 370,000). AID 720648;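 active = inhibition above the mean of compounds lying between control limits plus 3 SD, set per campaign, cut at about 8.5% in these data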;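 note: 0% = DMSO-only wells as the low control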
KLK7 zymogen act: activators of human kallikrein-7 zymogen | P49862 | purified proKLK7, EDANS-DABCYL substrate fluorescence; 100% is mature enzyme control, 0% vehicle | activation, % at 7 µM | actives 0.9% (n = 370,000) | AID 652039;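 active = activation above the mean of all tested compounds plus 3 SD, computed per campaign excluding outliers beyond control limits, cut at about 13% in these data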
Target sequence (P49862 whole entry, looked up): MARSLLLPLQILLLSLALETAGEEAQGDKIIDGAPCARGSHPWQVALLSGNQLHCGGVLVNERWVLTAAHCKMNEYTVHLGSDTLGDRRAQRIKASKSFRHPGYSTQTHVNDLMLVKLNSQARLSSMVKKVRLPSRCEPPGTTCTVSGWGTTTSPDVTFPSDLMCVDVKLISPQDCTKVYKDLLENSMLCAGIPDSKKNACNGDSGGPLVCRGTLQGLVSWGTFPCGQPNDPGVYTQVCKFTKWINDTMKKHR
PLC-gamma1 inh: PLC-gamma1 (human) inhibition, primary screen | purified PLC-gamma1, fluorogenic substrate, fluorescence | inhibition, % at 12.2 µM | actives 0.84% (n = 370,000) | AID 720700; in the data active = inhibition above about 9.5%
PLCb3 inh: inhibitors of human phospholipase C beta3; inhibition, % at 12.2 µM; actives 0.18% (n = 370,000); AID 720704; Purified PLC-beta3, fluorogenic substrate, fluorescence; in the data active = inhibition above about 11%;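 note: 0% = median of compound wells on plate and 100% = full blocker control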
ADAM10 inh: inhibitors of human ADAM10; O14672; recombinant ADAM10, EDANS/DABCYL FRET peptide cleavage, 3 h; inhibition, % at 7 µM; actives 0.62% (n = 370,000);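 active = inhibition above a per-campaign cutoff equal to the mean of compounds falling between control-based bounds plus 3 SD, cut at about 20% in these data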;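 note: 0% = DMSO wells while the 100% control is not disclosed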
ADAM10 confirm: confirmation of inhibitors of human ADAM10; shares compounds with ADAM10 inh; ADAM10 QFRET peptide cleavage, EDANS fluorescence; inhibition, % at 6.95 µM; actives 1% (n = 2,100);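 active = inhibition above about 20% chosen separately for each screening run, limit read from the data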;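 note: 0% = DMSO wells and 100% = marimastat wells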
ADAM17 counter: ADAM17 inhibition, counter-screen for ADAM10 exosite hits. actives 0.5% (n = 2,100). shares compounds with ADAM10 inh. ADAM17 QFRET peptide cleavage, EDANS fluorescence. inhibition, % at 6.95 µM;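 active = mean triplicate inhibition above the solvent-only control wells' mean plus 3 SD, cut at about 12% in these data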;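 note: 0% = DMSO wells and 100% = marimastat wells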
Active calls of the source: *.

How did N#Cc1c(-c2ccccc2)c(-c2ccccc2)n(Cc2ccco2)c1NC(=O)c1cccs1 do in these assays?
ADAM17 inh: 7; KLK7 zymogen act: -10; PLC-gamma1 inh: -25; PLCb3 inh: -54; ADAM10 inh: 20*; ADAM10 confirm: 21*; ADAM17 counter: 7

What do the screens show for `CCCn1c(C(CO)Nc2nc(-c3cccc(Br)c3)cs2)nc2ccccc21` (stereo not given)?
ADAM17 inh: 9; KLK7 zymogen act: -1; PLC-gamma1 inh: 1; PLCb3 inh: 1; ADAM10 inh: 22*; ADAM10 confirm: 10; ADAM17 counter: 3

How did O=C1CN(C(=O)COC(=O)c2c(F)cccc2Cl)c2ccccc2N1 do in these assays?
ADAM17 inh: 0; KLK7 zymogen act: 0; PLC-gamma1 inh: -5; PLCb3 inh: -3; ADAM10 inh: -29

How did CCOC(=O)C(=O)Cc1nc(OCc2ccccc2)cc(OCc2ccccc2)n1 do in these assays?
ADAM17 inh: -3; KLK7 zymogen act: 0; PLC-gamma1 inh: 0; PLCb3 inh: -6; ADAM10 inh: -3

What do the screens show for `NS(=O)(=O)c1ccc(NC(=O)COC(=O)c2cn(-c3ccccc3)nc2-c2ccc(F)cc2)cc1`?
ADAM17 inh: -2; KLK7 zymogen act: 0; PLC-gamma1 inh: 1; PLCb3 inh: -1; ADAM10 inh: 3

How did COc1cc(-n2nnnc2SCC(=O)N2CCN(c3ccc(F)cc3)CC2)c(OC)cc1Cl do in these assays?
ADAM17 inh: -4; KLK7 zymogen act: 1; PLC-gamma1 inh: 0; PLCb3 inh: 3; ADAM10 inh: -3

What do the screens show for `Cc1ccc(NC(=O)C2CCN(c3ncnc4sc(C)c(C)c34)CC2)cc1S(=O)(=O)N(C)C`?
ADAM17 inh: 5; KLK7 zymogen act: 1; PLC-gamma1 inh: -8; PLCb3 inh: -11; ADAM10 inh: 22*; ADAM10 confirm: 7; ADAM17 counter: 2

How did O=C(Nc1ccc(S(=O)(=O)Nc2nccs2)cc1)c1cc(-c2ccccc2)nc2ccccc12 do in these assays?
ADAM17 inh: 8; KLK7 zymogen act: 0; PLC-gamma1 inh: 2; PLCb3 inh: 0; ADAM10 inh: 27*; ADAM10 confirm: 9; ADAM17 counter: 2

What do the screens show for `CCCCCCCCN1C(=O)[C@@H](CC(=O)NCc2ccc(OC)c(OC)c2)C[C@@]2(C(=O)OC)C1=C[C@H](C(C)C)O[C@@H]2C1CC1`?
ADAM17 inh: 6; KLK7 zymogen act: 1; PLC-gamma1 inh: -1; PLCb3 inh: 7; ADAM10 inh: 22*; ADAM10 confirm: 12; ADAM17 counter: 3

Results for CC(C)(C)c1ccc(OCCC(=O)Nc2cccc(S(=O)(=O)N3CCCCC3)c2)cc1 ?
ADAM17 inh: 5; KLK7 zymogen act: -1; PLC-gamma1 inh: 0; PLCb3 inh: 4; ADAM10 inh: 24*; ADAM10 confirm: 10; ADAM17 counter: 3

Results for O=C(c1ccc(C#CC2(O)CCCCC2)cc1)N1CCN(C(c2ccccc2)c2ccccc2)CC1 ?
ADAM17 inh: 4; KLK7 zymogen act: 1; PLC-gamma1 inh: 1; PLCb3 inh: 0; ADAM10 inh: 25*; ADAM10 confirm: 6; ADAM17 counter: 2

What do the screens show for `O=c1[nH]c2cc(C(F)(F)F)ccc2n1-c1cc(C(F)(F)F)ccc1O`?
ADAM17 inh: 3; KLK7 zymogen act: 1; PLC-gamma1 inh: 0; PLCb3 inh: 3; ADAM10 inh: 20*; ADAM10 confirm: 0; ADAM17 counter: -1

How did CCc1ccc(N2CC(C(=O)Nc3ccc(OC)c(S(=O)(=O)N4CCOCC4)c3)CC2=O)cc1 (stereo not given) do in these assays?
ADAM17 inh: 1; KLK7 zymogen act: 1; PLC-gamma1 inh: 0; PLCb3 inh: 3; ADAM10 inh: 0

Results for Cc1ccc(NC(=O)c2nc[nH]c2C(=O)N[C@@H](C)c2ccccc2)cc1 ?
ADAM17 inh: 6; KLK7 zymogen act: 1; PLC-gamma1 inh: -26; PLCb3 inh: 1; ADAM10 inh: 24*; ADAM10 confirm: 5; ADAM17 counter: 2

What do the screens show for `Cc1ccccc1/C=N\NC(=O)c1ccc(Cn2cccn2)o1`?
ADAM17 inh: -5; KLK7 zymogen act: 0; PLC-gamma1 inh: -2; PLCb3 inh: -4; ADAM10 inh: -3

Results for CN(C)S(=O)(=O)NCCNC(=O)c1cc(OCC(F)(F)F)ccc1OCC(F)(F)F ?
ADAM17 inh: -6; KLK7 zymogen act: 0; PLC-gamma1 inh: 4; PLCb3 inh: -2; ADAM10 inh: -9

Results for O=c1c(Cc2ccc(Cl)cc2)c(O)ccn1Cc1cccc(Cl)c1 ?
ADAM17 inh: -2; KLK7 zymogen act: 0; PLC-gamma1 inh: 3; PLCb3 inh: -2; ADAM10 inh: 3

How did CCc1nc2ccc(C(=O)NC(C)(C)C)cn2c1N(CC)Cc1cccc(Br)c1 do in these assays?
ADAM17 inh: -1; KLK7 zymogen act: 0; PLC-gamma1 inh: -10; PLCb3 inh: -19; ADAM10 inh: 2

How did CCn1c(Cc2cccs2)nnc1SCC(=O)Nc1ccc(Cl)cc1C do in these assays?
ADAM17 inh: 2; KLK7 zymogen act: 0; PLC-gamma1 inh: -3; PLCb3 inh: 2; ADAM10 inh: -4

Results for CCCCN1C[C@H](c2ccc(OC)cc2)[C@@H](CC(=O)Nc2ccc(OC)cc2)C1=O ?
ADAM17 inh: -5; KLK7 zymogen act: 0; PLC-gamma1 inh: 0; PLCb3 inh: -5; ADAM10 inh: -18

Results for CCOC(=O)c1cc(=O)nc(N)s1 ?
ADAM17 inh: 0; KLK7 zymogen act: -1; PLC-gamma1 inh: 5; PLCb3 inh: 3; ADAM10 inh: 1

What do the screens show for `Cc1ccc(S(=O)(=O)NC(=O)NN2CC3CCCC3C2)cc1` (stereo not given)?
ADAM17 inh: -3; KLK7 zymogen act: 0; PLC-gamma1 inh: 2; PLCb3 inh: 0; ADAM10 inh: 2

Results for CC(=O)c1ccc(NC(=O)CCn2c(=S)oc3ccccc32)cc1 ?
ADAM17 inh: -4; KLK7 zymogen act: -1; PLC-gamma1 inh: -1; PLCb3 inh: -5; ADAM10 inh: -2

Results for O=C(O)c1ccccc1NS(=O)(=O)c1cccc2cccnc12 ?
ADAM17 inh: 0; KLK7 zymogen act: 0; PLC-gamma1 inh: 8; PLCb3 inh: 11*; ADAM10 inh: 22*; ADAM10 confirm: -1; ADAM17 counter: 0
